Data taken from PubChem BioAssay AID485344 (National Center for Advancing Translational Sciences (NCATS), 2010).
Out of some 340,000 compounds screened, about 6,900 (2%) were called active. Rule as the data show it: active = inhibition above about 30%; inactive = below that, where a call was filed. Many of the other results were omitted from the sample, so actives are more common in it than they were.

Biological target: D(2) dopamine receptor (Homo sapiens) (UniProt P14416)
Test: HTS Assay for Allosteric Antagonists of the Human D2 Dopamine Receptor: Primary Screen for Antagonists; also: 0% is about no effect
Conditions: HEK293 TREx D2 cells, calcium flux, dopamine EC80; at 10 µM; hits give high values
Method in brief: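 Antagonism is scored as inhibition of an EC80 dopamine-evoked calcium signal in a force-coupled, tetracycline-inducible HEK293 T-REx D2 line, with compound present 180 s before agonist.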

Chain of D(2) dopamine receptor (Homo sapiens) (P14416 whole entry, looked up): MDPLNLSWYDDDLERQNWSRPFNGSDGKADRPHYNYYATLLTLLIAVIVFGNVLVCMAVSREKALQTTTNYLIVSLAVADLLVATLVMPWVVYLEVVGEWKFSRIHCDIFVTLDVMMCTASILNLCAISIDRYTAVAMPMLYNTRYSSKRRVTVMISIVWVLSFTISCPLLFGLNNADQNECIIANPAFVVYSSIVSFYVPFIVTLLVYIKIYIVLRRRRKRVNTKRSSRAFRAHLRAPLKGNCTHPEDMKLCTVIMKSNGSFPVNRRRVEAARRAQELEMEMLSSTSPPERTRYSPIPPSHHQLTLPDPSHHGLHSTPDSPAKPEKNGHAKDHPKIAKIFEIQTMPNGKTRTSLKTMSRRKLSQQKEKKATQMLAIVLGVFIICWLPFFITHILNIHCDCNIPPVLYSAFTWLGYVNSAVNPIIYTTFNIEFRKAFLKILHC

Compound	inhibition
Nc1c(N(Cc2ccco2)C(=O)c2cccc(F)c2)c(=O)[nH]c(=O)n1Cc1ccccc1	11.2% (inactive)
O=C(Cc1cc(=O)[nH][nH]1)N/N=C/c1ccccc1[N+](=O)[O-]	11.1% (inactive)
Cc1ccc(C(=O)Nc2ncccc2C)cc1S(=O)(=O)N1CCOCC1	-29.3% (inactive)
Cc1ccc(OCC(O)CN2CCN(CC(O)COc3ccc(C)cc3Cl)CC2)c(Cl)c1 (stereo unspecified)	78.4% (active)
CCCC(C)C(=O)OCC(=O)Nc1c(Br)cc(C)cc1Br (stereo unspecified)	39.9% (active)
O=C(O)COc1nsnc1N1CCOCC1	-6.01% (inactive)
COc1ccc(CCC(=O)N2CCN(S(=O)(=O)c3ccc(OC)cc3)CC2)cc1	-16.3% (inactive)
CCCCn1c(N)c(N(CCC(C)C)C(=O)COC(=O)c2ccc(CC)cc2)c(=O)[nH]c1=O	-24% (inactive)
COc1ccc(C)cc1NC(=O)c1cc(-c2ccccc2)nc2c1cnn2C(C)C	5.18% (inactive)
COC(=O)c1ccc(C)c(NC(=O)C2CC(=O)N(C3CCCC(C)C3C)C2)c1 (stereo unspecified)	25.8% (inactive)
Cc1cc(C)nc(NC(=O)c2cccc([N+](=O)[O-])c2)c1	14.3% (inactive)
Cc1[nH]c2ccccc2c1C(=O)C(C)Sc1nnc(C2CC2)o1 (stereo unspecified)	-40.9% (inactive)
COc1ccccc1N1CC(O)=C(c2nc3ccccc3s2)C1=N	16.1% (inactive)
O=C(Nc1ccccn1)C1CCN(S(=O)(=O)c2ccccc2)CC1	5.14% (inactive)
S=C(Nc1ccc(Br)cc1)NC1CCN(Cc2ccccc2)CC1	109% (active)
CCC(C)[C@H]1COCCS(=O)(=O)N1Cc1ccc(C)cc1 (stereo partly specified)	36.6% (active)
Cc1ccc(S(=O)(=O)Nc2nc3ccccc3s2)cc1[N+](=O)[O-]	-1.44% (inactive)
COc1ccccc1NC(=O)COC(=O)COc1ccccc1F	-3.39% (inactive)
CC(=O)Nc1ccc(OCC(O)CN2CCN(c3ccccc3Cl)CC2)cc1 (stereo unspecified)	76.3% (active)
COc1cccc(N2CC(NS(=O)(=O)c3ccc(Cl)cc3)CC2=O)c1 (stereo unspecified)	12% (inactive)
NC(=O)c1nsc(C(=O)N(CCCN2CCOCC2)C(C(=O)NC2CCCCC2)c2ccc(Cl)cc2)c1N (stereo unspecified)	30.5% (active)

Compound	inhibition
CC(=O)c1sc(N)nc1C	9.17% (inactive)
COc1ccc(CNC(=O)C(NS(=O)(=O)c2cccc3nsnc23)C(C)C)cc1 (stereo unspecified)	7.26% (inactive)
COCCNc1nnc(SCC(=O)NNC(=O)c2ccco2)s1	-27.3% (inactive)
Cc1ccc(C2C3=C(Nc4[nH]n(-c5ccccc5)c(=O)c42)c2ccccc2C3=O)cc1 (stereo unspecified)	-28.5% (inactive)
O=[N+]([O-])c1cc(S(=O)(=O)NCCc2ccccn2)ccc1Cl	9.65% (inactive)
O=C(NCC1CCCO1)c1cc2c(s1)CCCC2 (stereo unspecified)	24.5% (inactive)
COc1ccccc1CNC(=O)CCCNS(=O)(=O)c1cccc2nsnc12	42.4% (active)
Cc1cc(C)n2nc(C(=O)Nc3cccc(S(=O)(=O)N4CCOCC4)c3)nc2n1	7.16% (inactive)
CN(Cc1ccccc1)c1nc2c(c(=O)[nH]c(=O)n2C)n1CCSc1nc2ccccc2[nH]1	29.2% (inactive)
O=C(Nc1ccc(N2CCOCC2)c(Cl)c1)c1ccc(S(=O)(=O)N2CCOCC2)cc1	34.4% (active)
Cc1cccc(OCC(O)Cn2c(=N)n(CCN3CCOCC3)c3ccccc32)c1 (stereo unspecified)	31.7% (active)
COc1ccccc1OCC(=O)OCc1cc(-c2ccco2)on1	5.46% (inactive)
CC1CN(C(=O)CCC(=O)NC2CCN(Cc3ccccc3)CC2)c2ccccc2O1 (stereo unspecified)	-8.98% (inactive)
CCOC(=O)C1CCCN(C(=O)c2ccc(C)c(S(=O)(=O)N3CCCCC3)c2)C1 (stereo unspecified)	-2.03% (inactive)
N#Cc1cccc(NC(=O)C2CCCN(C(=O)c3ccc(Cl)cc3)C2)c1 (stereo unspecified)	19.5% (inactive)
CCOc1ccc(S(=O)(=O)N2CCCCC2)cc1NC(=O)CN1CCCC1c1cccs1 (stereo unspecified)	19.6% (inactive)
COc1ccccc1N1CCN(Cc2ccc(OC)c3ccccc23)CC1	72.3% (active)
O=[N+]([O-])c1ccc(NCCCN2CCOCC2)c(Cl)c1	-7.9% (inactive)
COc1ccc(Cl)cc1NC(=O)CN(C)CC(=O)Nc1ccc2c(c1)OCO2	-18.1% (inactive)
CCn1nc(C(=O)NNC(=O)C2CSC3(C)CCC(=O)N23)c2ccccc2c1=O (stereo unspecified)	-19.4% (inactive)
O=C(N[C@@H](Cc1ccccc1)C(=O)OCc1ccccc1)c1nc[nH]c1C(=O)NC1CCNCC1	76.1% (active)

Compound	inhibition
O=C(O)Cc1sc(-c2ccccc2)nc1-c1cccs1	3.67% (inactive)
COc1ccc(S(=O)(=O)Nc2cc(C)on2)cc1NC(C)=O	15.7% (inactive)
COc1cc(/C=C/C(=O)N2CCc3ccccc3C2)cc(OC)c1OC	-15.7% (inactive)
O=C(C(Cl)Cl)N1CCN(c2ccccn2)CC1	1.9% (inactive)
O=C(COc1ccccc1O)NC1CCCC1	1.67% (inactive)
Cc1cccc(NC(=O)N2CCCCCC2)c1C	9.43% (inactive)
CCCCn1nc(C(=O)Nc2cccc(C(=O)NC3CC3)c2)c2ccccc2c1=O	-27.4% (inactive)
O=C(NCCCN1CCOCC1)c1ccc([N+](=O)[O-])cc1[N+](=O)[O-]	48.1% (active)
CCOCCCNCc1ccc(OCc2ccc(F)cc2)c(OC)c1	2.04% (inactive)
Cc1cccc(OCC(O)CN2CCN(S(=O)(=O)c3ccc(C)cc3C)CC2)c1 (stereo unspecified)	-1.31% (inactive)
O=C(O[C@H]1[C@H](Cc2ccccc2)NS(=O)(=O)[C@H]2C[C@@H]3C=C[C@]12O3)c1ccc([N+](=O)[O-])cc1	19.3% (inactive)
O=C(CSc1ccccc1)Nc1cccc(S(=O)(=O)N2CCCCC2)c1	0.706% (inactive)
O=C(COc1ccccc1Cl)N1N=C(c2cccs2)CC1c1ccco1 (stereo unspecified)	5.49% (inactive)
Fc1ccc(N2CCN(Cc3cnc(Oc4ccc(Br)cc4)s3)CC2)cc1	14.3% (inactive)
CCOc1ccc(C(=O)NCC(=O)N2CCCCCCC2)cc1OCC	-3.78% (inactive)
COc1ccccc1C(=O)NCC(=O)OCC(=O)Nc1nnc(-c2ccccc2)o1	1.12% (inactive)
Cc1cccc(-n2c(Cc3cc(=O)[nH]c(=O)[nH]3)nnc2SC(C)C)c1	-16% (inactive)
N#Cc1ccc(CN2CCN(CC(=O)Nc3ccccc3C(=O)NC3CC3)CC2)cc1	4.29% (inactive)
CCc1sc(C(=O)N2CCN(CC(=O)Nc3cccc(F)c3)CC2)cc1C	22.4% (inactive)
